# Test results reported in PubChem BioAssay AID828 (The Scripps Research Institute Molecular Screening Center, 2007).
# Among all 140,000 compounds or so, about 550 (0.39%) were called active. Cut-off read from the data, not from the text of the source: active = inhibition above about 27%; inactive = the rest. Shown is part of a subset that was picked to be rich in actives.
# Target: Galanin receptor type 2 (Homo sapiens) (UniProt O43603)
# Experiment: GALR2 antagonists in receptor-expressing cells, primary screen (AID 828);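 note: cells stimulated with galanin 1-16 at roughly its EC80; 0% = agonist challenge control and 100% = basal control without agonist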
# Conditions: antagonist mode, at 4 µM, stronger effect = higher value
# Sequence of Galanin receptor type 2 (Homo sapiens) (O43603 whole entry, looked up): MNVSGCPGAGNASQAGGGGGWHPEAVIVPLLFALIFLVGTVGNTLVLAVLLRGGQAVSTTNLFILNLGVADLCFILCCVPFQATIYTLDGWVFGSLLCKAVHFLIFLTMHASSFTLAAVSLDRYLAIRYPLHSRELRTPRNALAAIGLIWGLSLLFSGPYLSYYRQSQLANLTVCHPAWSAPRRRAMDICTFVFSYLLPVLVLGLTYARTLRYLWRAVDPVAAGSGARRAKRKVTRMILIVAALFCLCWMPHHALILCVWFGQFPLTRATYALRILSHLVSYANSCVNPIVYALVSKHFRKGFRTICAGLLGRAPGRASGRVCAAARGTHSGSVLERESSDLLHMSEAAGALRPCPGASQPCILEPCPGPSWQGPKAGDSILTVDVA
row,SMILES,inhibition
1,COc1ccc(/C=N/Nc2ncnc3sc4c(c23)CCCC4)cc1O,0.22% (inactive)
2,Cc1cc(C)cc(NS(=O)(=O)c2ccc(Oc3ncc(C(F)(F)F)cc3Cl)cc2)c1,-0.6% (inactive)
3,O=C(Nn1c(-c2ccccc2)nc2ccccc2c1=O)c1ccc([N+](=O)[O-])cc1,-0.78% (inactive)
4,c1ccc(-c2cc3c(NCC4COc5ccccc5O4)ncnc3s2)cc1 (stereo not given),-0.87% (inactive)
5,Cc1ccc(CC2S/C(=C(/C#N)C(=O)N3CCOCC3)N(c3ccccc3)C2=O)cc1 (stereo not given),-9.98% (inactive)
6,O=C(Nn1c(SCc2ccc([N+](=O)[O-])cc2)nc2ccccc2c1=O)c1ccc(F)cc1,-6.11% (inactive)
7,Cc1ccc(/C=N\n2c(-c3ccccc3)n[nH]c2=S)s1,5.78% (inactive)
8,Cc1nn(-c2ccccc2)c(-n2cccc2)c1C(=O)O,8.6% (inactive)
9,CC(C)OCCCNc1ncnc2c1[nH]c1ccc(F)cc12,35.1% (active)
10,Cc1cccc(N2CCN(C(=O)c3ccccc3NC(=O)C3CCCCC3C(=O)O)CC2)c1 (stereo not given),0.78% (inactive)
11,Nc1nc(SCC(=O)NCCN2CCOCC2)nc2sc3c(c12)CCC3,15.2% (inactive)
12,c1ccc(-c2nnc(SCc3nc4ccccc4[nH]3)o2)cc1,27.2% (active)
13,COc1ccc(C2COC(=O)C2=N)c(NC(=O)c2ccccc2)c1 (stereo not given),-8.91% (inactive)
14,O=S(=O)(/N=C(/Nc1ccccc1)c1ccccc1)c1cccs1,-10.3% (inactive)
15,O=C(Oc1cccc(N2C(=O)C3C4c5ccccc5C(c5ccccc54)C3C2=O)c1)c1ccco1 (stereo not given),1.71% (inactive)
16,COC(=O)c1ccccc1SC1CC(=O)N(c2cccc(C)c2)C1=O (stereo not given),10.2% (inactive)
17,Cc1cc(-c2n[nH]c(=S)n2/N=C/C(Br)=C/c2ccccc2)n[nH]1,34.7% (active)
18,COc1ccc(/C=C2/C(=O)OCc3cc(OC)c(OC)cc32)c(OC)c1,2.64% (inactive)
19,N=C1C(=O)OCC1c1ccccc1NC(=O)CN1CCCCC1 (stereo not given),0.12% (inactive)
20,O=C(NCCOCc1ccc(Cl)cc1)c1ncn[nH]1,6.29% (inactive)

row,SMILES,inhibition
1,CCCSc1nc2[nH]ncc2c(=O)[nH]1,-7.72% (inactive)
2,Fc1ccc(N2N=C(c3cccs3)CC2c2ccco2)c(F)c1 (stereo not given),-13.2% (inactive)
3,COc1cc2c(cc1O)[C@H](Cc1ccc(Oc3cc(C[C@@H]4NCCc5cc(OC)c(O)cc54)ccc3O)cc1)NCC2,1.51% (inactive)
4,O=C(CN1CCc2ccccc21)NC(c1ccccc1)c1ccccc1,-11.2% (inactive)
5,COc1ccc(NS(=O)(=O)c2cc(NC(=O)/C=C/c3cc(OC)c(OC)c(OC)c3)ccc2N2CCCCC2)cc1,5.85% (inactive)
6,COc1ccc(C2NC(=S)NC3=C2CCc2ccccc23)cc1OC (stereo not given),-4.17% (inactive)
7,CCOC(=O)c1cc2c(=O)n3ccccc3nc2n(CC(C)C)c1=NC(=O)c1c(-c2c(F)cccc2Cl)noc1C,-2.98% (inactive)
8,O=C(CNC(=O)OCc1ccccc1)Oc1cc2oc(=O)cc(-c3ccccc3)c2cc1Cl,31.1% (active)
9,O=C(Cc1ccccc1)NNC1CC(=O)N(c2ccc(Br)cc2)C1=O (stereo not given),-17.6% (inactive)
10,O=C(CCc1[nH]c2ccccc2c1Sc1ccccc1)N(CCO)CCO,-2.04% (inactive)
11,Cc1cccc(-c2nc3ccccc3c(=O)n2NC(=O)Cc2ccc(Cl)cc2)c1,-8.75% (inactive)
12,CN(C)S(=O)(=O)c1cccc(NC(=O)COC(=O)C2(c3ccccc3F)CCCC2)c1,31.7% (active)
13,COc1ccc(N(C(=O)c2ccc(C)cc2)S(=O)(=O)c2cccs2)cc1,5.74% (inactive)
14,Cc1ccc(NC(=O)NC(=O)N(C2CCCCC2)S(=O)(=O)c2ccccc2)cc1,1.91% (inactive)
15,O=[N+]([O-])c1cc(S(=O)(=O)N2CCCC2)ccc1NN=C1CCCC1,-1.82% (inactive)
16,CCOC(=O)/C(N=Nc1cc(C(=O)O)cc(C(=O)O)c1)=C(\O)CCl,-4.09% (inactive)
17,CC(C)(C)N(Cc1ccccc1)C(=O)COC(=O)CCc1c[nH]c2ccccc12,1.11% (inactive)
18,COc1ccc(Nc2nc(NCc3ccco3)nc(N/N=C/c3ccccc3Cl)n2)cc1,-5.3% (inactive)
19,CC(c1cccnc1)N(CCN(C)C)C(=O)Nc1ccc(Cl)c(Cl)c1 (stereo not given),29.6% (active)
20,CC1CCCN(S(=O)(=O)c2ccc(N(C(=O)c3cnccn3)C(C(=O)NC3CCCCC3)c3cccs3)cc2)C1 (stereo not given),8.87% (inactive)

row,SMILES,inhibition
1,CCCCN(C)CCC(=O)Nc1ccc(Cl)cc1,9.01% (inactive)
2,Cc1ccc2nc(-c3cccnc3)c(NC3CCCC3)n2c1,21.2% (inactive)
3,CN(C)c1ccc(C(CNC(=O)c2ccc(F)cc2)c2c[nH]c3ccccc23)cc1 (stereo not given),5.85% (inactive)
4,CCCn1nc(C(=O)Nc2ccc3nc(C)sc3c2)c2ccccc2c1=O,-3.02% (inactive)
5,CCCCN(CC)C(=O)c1ccc2c(c1)OCO2,-4.88% (inactive)
6,O=C(CSc1nc2ccc([N+](=O)[O-])cc2[nH]1)c1ccc(Cl)cc1,5.51% (inactive)
7,COc1ccc(NC(=S)NCC2CCN(c3ccc(OC)cc3)C2)cc1 (stereo not given),-2.41% (inactive)
8,CC(C)/C=N/NC(=O)c1cc(Br)ccc1O,10.3% (inactive)
9,CCOC(=O)C1(S(=O)(=O)c2ccccc2)CCN(Cc2ccccc2)CC1,-2.88% (inactive)
10,CC(C)(C)c1ccc(C(=O)CSc2ncn[nH]2)cc1,4.68% (inactive)
11,FC(F)(F)c1cnc(Oc2ccccc2-c2nnc(-c3ccc(Cl)cc3)o2)c(Cl)c1,99.8% (active)
12,Cc1cc(N2CCN(Cc3ccc4c(c3)OCO4)CC2)n2ncnc2n1,-5.12% (inactive)
13,CNC(=O)c1ccsc1NC(=O)c1ccc(S(=O)(=O)N2CCOCC2)cc1,-4.99% (inactive)
14,COc1ccc(NS(=O)(=O)c2ccc(NC(=O)c3ccc(N(C)S(C)(=O)=O)cc3)cc2)cc1,3.65% (inactive)
15,C/C(=N\Nc1ccc([N+](=O)[O-])cc1)c1ccc(-n2nncc2C(C)(C)C)cc1,-1.64% (inactive)
16,COCC(C)NC(=O)c1ccc(-n2nc(C(F)(F)F)cc2-c2cccs2)cc1 (stereo not given),-1.6% (inactive)
17,NS(=O)(=O)c1ccc(CCNC(=S)Nc2ccc(S(N)(=O)=O)cc2)cc1,5.94% (inactive)
18,O=C(COC(=O)C1CC2C=CC1C2)Nc1ccccc1 (stereo not given),-0.08% (inactive)
19,COc1cc(C(=O)NCc2nnc(SCC(=O)Nc3nc4ccc(C)cc4s3)o2)cc(OC)c1OC,-19.9% (inactive)
20,COc1ccccc1C(=O)N1CC2(C)CC1CC(C)(C)C2 (stereo not given),1.39% (inactive)
